According to the supplement of paper PMC6992640:
± gives the standard deviation of the averaged measurements.

Tests used:
Experiment in all cases: cell viability (% of vehicle); higher = less cytotoxic
Conditions in all cases: 10 µM; 72 h
HCI01 = tested on: HCI01 (cells of a triple-negative basal-like breast cancer xenograft)
HCI03 = tested on: HCI03 (cells of an ER-positive luminal breast cancer xenograft)
HCI09 = tested on: HCI09 (cells of a triple-negative luminal androgen receptor type breast cancer xenograft)
HCI11 = tested on: HCI11 (cells of an ER-positive luminal breast cancer xenograft)
HCI13 = tested on: HCI13 (cells of an ER-positive luminal breast cancer xenograft)
HCI16 = tested on: HCI16 (cells of a triple-negative basal-like breast cancer xenograft)
UCD52 = tested on: UCD52 (cells of a triple-negative basal-like breast cancer xenograft)
WHIM2 = tested on: WHIM2 (cells of a triple-negative basal-like breast cancer xenograft)
WHIM30 = tested on: WHIM30 (cells of a triple-negative basal-like breast cancer xenograft)
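Also: PDX cells carrying CMV promoter-driven luciferase, viability read as total photon flux per second by IVIS imaging following D-luciferin, vehicle control 0.1% DMSO.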

SMILES | cell viability (HCI01) | cell viability (HCI03) | cell viability (HCI09) | cell viability (HCI11) | cell viability (HCI13) | cell viability (HCI16) | cell viability (UCD52) | cell viability (WHIM2) | cell viability (WHIM30)
CC1CNCCCN1S(=O)(=O)c1cccc2cncc(F)c12.Cl.O.O (stereo unspecified) | 100 ± 12 | 140 | 96.3 ± 9 | 70.9 | 82.6 ± 8.8 | 58.7 | 84.8 ± 4.2 | 92.75 ± 0.41 | 82 ± 2
CN1C2=CC(=O)C(=NNC(N)=O)C=C2CC1S(=O)(=O)[O-].[Na+] (stereo unspecified) [Carbazochrome sodium sulfonate (AC-17)] | 99.8 ± 0.3 | 129 | 105.4 ± 0.44 | 94.6 | 81 ± 18 | 124 | 99 ± 19 | 99.4 ± 21 | 134 ± 9.7
COc1ccc(C(=O)CC(=O)c2ccc(C(C)(C)C)cc2)cc1 [Avobenzone] | 74.2 ± 40 | 126 | 74.1 ± 8.4 | 83.5 | 76.7 ± 5.2 | 119 | 71 ± 1.6 | 106 ± 37 | 141 ± 12
COc1ccc2c(c1)C(=O)N(CCc1ccc(S(=O)(=O)NC(=O)NC3CCCCC3)cc1)C(=O)C2(C)C [Gliquidone] | 89.2 ± 83 | 109 | 68.4 ± 19 | 91.4 | 94.6 ± 23 | 142 | 93.5 ± 11 | 130 ± 20 | 137 ± 19
COc1ccc2c(c1OC)C(=O)OC2C1c2c(cc3c(c2OC)OCO3)CCN1C.Cl (stereo unspecified) [Noscapine HCl] | 127 ± 6.7 | 114 | 127 ± 49 | 117 | 101 ± 6.3 | 117 | 93.7 ± 5 | 111 ± 18 | 139.5 ± 0.58
Nc1ncn(C2CC(O)C(CO)O2)c(=O)n1 (stereo unspecified) | 145 ± 29 | 140 | 96 ± 13 | 108 | 126 ± 12 | 123 | 136 ± 30 | 105 ± 16 | 189 ± 7.4
CNC(=O)c1ccc(N2C(=S)N(c3ccc(C#N)c(C(F)(F)F)c3)C(=O)C2(C)C)cc1F [MDV3100 (Enzalutamide)] | 115 ± 11 | 138 | 104.5 ± 0.14 | 96.1 | 94.3 ± 22 | 107 | 117 ± 6 | 97.9 ± 3.6 | 157 ± 1.9
COc1c(N2CCNC(C)C2)c(F)cc2c(=O)c(C(=O)O)cn(C3CC3)c12 (stereo unspecified) [Gatifloxacin] | 99.3 ± 31 | 81.1 | 75 ± 10 | 124 | 82.6 ± 7.6 | 92.2 | 140 ± 6.7 | 59.6 ± 23 | 124 ± 24
NC(=O)CC[C@H](N)C(=O)O [L-Glutamine] | 85.6 ± 8.7 | 92.8 | 92.2 ± 25 | 87.4 | 101.1 ± 0.78 | 97.3 | 82.9 ± 3.6 | 104 ± 3.9 | 70.6 ± 7.1
Cc1ccsc1C(=CCCN1CCC[C@@H](C(=O)O)C1)c1sccc1C [Tiagabine] | 96.4 ± 12 | 81.9 | 105 ± 4.9 | 84.2 | 96.9 ± 1.7 | 115 | 89.1 ± 5.2 | 100 ± 22 | 96 ± 12
CCOC(=O)C1=C(C)NC(C)=C(C(=O)OCC)C1c1ccccc1C=CC(=O)OC(C)(C)C [Lacidipine] | 107.7 ± 0.7 | 98.1 | 86.5 ± 9.8 | 110 | 88.7 ± 2.9 | 85.7 | 77.1 ± 6.1 | 99.8 ± 1.2 | 133 ± 3.9
Nc1ccn(C2CCC(CO)O2)c(=O)n1 (stereo unspecified) [Zalcitabine] | 90.1 ± 3.1 | 124 | 102 ± 5.5 | 93.5 | 91.99 ± 0.76 | 128 | 104 ± 10 | 85.08 ± 0.32 | 176 ± 35
CCCN1CCCCC1C(=O)Nc1c(C)cccc1C.Cl (stereo unspecified) [Ropivacaine HCl] | 98.4 ± 14 | 128 | 96 ± 5.6 | 86 | 96.2 ± 3.2 | 121 | 90.97 ± 0.57 | 92.8 ± 8.5 | 97.5 ± 4.7
CCCCC1C(=O)N(c2ccccc2)N(c2ccccc2)C1=O [Phenylbutazone] | 89.4 ± 24 | 129 | 86.7 ± 11 | 97.2 | 127.3 ± 0.28 | 120 | 88.9 ± 1.4 | 89 ± 23 | 119 ± 3.8
COc1ccc(C2CNC(=O)C2)cc1OC1CCCC1 (stereo unspecified) [Rolipram] | 130 ± 5.1 | 140 | 85.8 ± 11 | 106 | 175 ± 38 | 112 | 102 ± 18 | 101 ± 13 | 123 ± 19
CCNC(=O)CCCC=CCC1C(O)CC(O)C1C=CC(O)CCc1ccccc1 (stereo unspecified) [Bimatoprost] | 80.9 ± 64 | 154 | 91.9 ± 22 | 97.5 | 118 ± 6.7 | 144 | 86.2 ± 4.6 | 98.4 ± 23 | 148 ± 9.5
CN1CCN(C2=Nc3ccccc3Oc3ccc(Cl)cc32)CC1.O=C(O)CCC(=O)O [Loxapine Succinate] | 117 ± 40 | 88.4 | 84.5 ± 17 | 84.4 | 64.9 ± 5.7 | 138 | 108 ± 6.8 | 104 ± 24 | 103 ± 6
Cc1c(C(=O)Nc2ccc(N3CC(C)OC(C)C3)nc2)cccc1-c1ccc(OC(F)(F)F)cc1 (stereo unspecified) [LDE225 (NVP-LDE225,Erismodegib)] | 98.3 ± 17 | 119 | 66.8 ± 2.4 | 80.7 | 69.7 ± 4.5 | 94.8 | 80.8 ± 1.8 | 97.5 ± 14 | 86.1 ± 7.6
NC(=O)C(CCC(F)(F)F)N(Cc1ccc(-c2ncon2)cc1F)S(=O)(=O)c1ccc(Cl)cc1 (stereo unspecified) | 96 ± 23 | 142 | 67.5 ± 2.2 | 75.5 | 102 ± 16 | 96.7 | 81.58 ± 0.81 | 107.6 ± 0.73 | 124 ± 13
COC(=O)N(C)c1c(N)nc(-c2nn(Cc3ccccc3F)c3ncccc23)nc1N [Riociguat] | 122 ± 4.3 | 106 | 104 ± 5.6 | 114 | 94.87 ± 0.45 | 91.6 | 104 ± 2.9 | 97.2 ± 1.1 | 124 ± 14

SMILES | cell viability (HCI01) | cell viability (HCI03) | cell viability (HCI09) | cell viability (HCI11) | cell viability (HCI13) | cell viability (HCI16) | cell viability (UCD52) | cell viability (WHIM2) | cell viability (WHIM30)
COc1ccc(-n2nc(C(N)=O)c3c2C(=O)N(c2ccc(N4CCCCC4=O)cc2)CC3)cc1 [Apixaban] | 100.8 ± 0.64 | 113 | 93.5 ± 17 | 173 | 149 ± 8.9 | 82.4 | 90.7 ± 6.2 | 97.6 ± 8.3 | 85.2 ± 14
C[C@H](C(=O)O)c1ccc(-c2ccccc2)c(F)c1 [(S)-Flurbiprofen] | 109 ± 15 | 138 | 98.3 ± 21 | 78.6 | 98.7 ± 1.3 | 107 | 103 ± 2.4 | 103 ± 13 | 106 ± 5.7
O=C(O)/C=C/c1ccc(O)c(O)c1 [Caffeic acid] | 88 ± 6.6 | 115 | 107 ± 24 | 93.3 | 89.9 ± 9.4 | 137 | 97.2 ± 6 | 86.5 ± 20 | 89.4 ± 2.4
COCCCOc1ccnc(C[S+]([O-])c2nc3ccccc3[nH]2)c1C (stereo unspecified) [Rabeprazole] | 156 ± 40 | 159 | 116 ± 3.5 | 123 | 152 ± 1.6 | 161 | 128 ± 27 | 131 ± 15 | 138 ± 8.2
Cl.Cl.NCCc1cnc[nH]1 [Histamine 2HCl] | 118 ± 14 | 129 | 105 ± 8.2 | 105 | 124 ± 16 | 111 | 87.8 ± 4.6 | 81.3 ± 5.9 | 122 ± 5.2
O=C([C@H](CCC/N=C(N)/N)NS(=O)(C1=C2NC[C@H](C)CC2=CC=C1)=O)N3[C@@H](C(O)=O)C[C@H](C)CC3 [Argatroban] | 116 ± 7.1 | 130 | 98 ± 6.5 | 116 | 95.2 ± 6 | 96.6 | 80.3 ± 7.5 | 98.9 ± 18 | 132 ± 14
Nc1nc(=O)c2c(CCc3ccc(C(=O)NC(CCC(=O)O)C(=O)O)cc3)c[nH]c2[nH]1.O.[Na+] (stereo unspecified) [Pemetrexed disodium hemipenta hydrate] | 97.24 ± 0.52 | 95.8 | 93.8 ± 24 | 91.3 | 90 ± 7.8 | 69.3 | 95.4 ± 1.8 | 90.47 ± 0.25 | 119 ± 36
CNC(=C[N+](=O)[O-])NCCSCc1csc(CN(C)C)n1 [Nizatidine] | 150 ± 9.3 | 120 | 108 ± 15 | 92.7 | 96.2 ± 5.7 | 133 | 83.6 ± 12 | 96.6 ± 1.9 | 123 ± 17
O=C(O)C1=CC(=NNc2ccc([O-])c(C(=O)[O-])c2)C=CC1=O.[Na+].[Na+] [Olsalazine Sodium] | 123 ± 2.4 | 108 | 127 ± 47 | 102 | 120 ± 30 | 88.2 | 91.8 ± 7.2 | 86.8 ± 7.9 | 112 ± 7.4
Cc1ccc(NC(=O)C2(c3ccc4c(c3)OC(F)(F)O4)CC2)nc1-c1cccc(C(=O)O)c1 | 104 ± 31 | 89.5 | 78.15 ± 0.74 | 101 | 66 ± 2.5 | 103 | 86.82 ± 0.29 | 92.4 ± 28 | 157 ± 13
CCn1cc(C(=O)O)c(=O)c2cc(F)c(N3CCNCC3)cc21 [Norfloxacin] | 104 ± 11 | 143 | 116 ± 27 | 101 | 163 ± 52 | 166 | 130 ± 8.1 | 80.5 ± 17 | 160 ± 12
CC(=O)O.C[C@H](N)C(=O)O.NCCCC[C@H](N)C(=O)O.N[C@@H](CCC(=O)O)C(=O)O.N[C@@H](Cc1ccc(O)cc1)C(=O)O [glatiramer acetate] | 94.3 ± 13 | 136 | 108 ± 11 | 108 | 171 ± 16 | 125 | 118 ± 10 | 95.9 ± 38 | 145 ± 6.9
Cl.O=C(Nc1ccccc1)OCC(CN1CCCCC1)OC(=O)Nc1ccccc1 (stereo unspecified) [Diperodon HCl] | 99 ± 2.1 | 124 | 97.9 ± 2.3 | 119 | 162 ± 49 | 138 | 84.2 ± 13 | 94.3 ± 20 | 167 ± 16
C#CCC(Cc1cnc2nc(N)nc(N)c2n1)c1ccc(C(=O)NC(CCC(=O)O)C(=O)O)cc1 (stereo unspecified) [Pralatrexate] | 134 ± 15 | 117 | 102 ± 11 | 115 | 157 ± 27 | 103 | 110 ± 8.8 | 121 ± 10 | 117 ± 4.2
O=C1CCc2ccc(OCCCCN3CCN(c4cccc(Cl)c4Cl)CC3)cc2N1 [Aripiprazole] | 105 ± 16 | 127 | 73.6 ± 6.5 | 82 | 73.33 ± 0.076 | 127 | 73.9 ± 8.9 | 104 ± 6.5 | 122 ± 3.3
CCCc1cc(C(N)=S)ccn1 [Protionamide] | 90.1 ± 32 | 117 | 97.5 ± 3 | 89.2 | 117 ± 10 | 112 | 100.1 ± 0.95 | 84 ± 27 | 112 ± 7.7
CC1CCN(C(=O)CC#N)CC1N(C)c1ncnc2[nH]ccc12 (stereo unspecified) | 169 ± 6.3 | 143 | 81.1 ± 1.5 | 110 | 126 ± 11 | 151 | 136 ± 23 | 95.8 ± 7.4 | 160.4 ± 0.81
CCC1(O)CC2CN(CCc3c([nH]c4ccccc34)C(C(=O)OC)(c3cc4c(cc3OC)N(C)C3C(O)(C(=O)OC)C(OC(C)=O)C5(CC)C=CCN6CCC43C65)C2)C1.O=S(=O)(O)O (stereo unspecified) [Vinblastine sulfate] | 127 ± 23 | 88.5 | 61 ± 26 | 102 | 40.1 ± 2.1 | 144 | 80.3 ± 1.4 | 76.8 ± 13 | 102 ± 19
CC(=O)OC12COC1CC(O)C1(C)C(=O)C(O)C3=C(C)C(OC(=O)C(O)C(NC(=O)OC(C)(C)C)c4ccccc4)CC(O)(C(OC(=O)c4ccccc4)C21)C3(C)C.O.O.O (stereo unspecified) [Docetaxel Trihydrate] | 106 ± 13 | 96.7 | 72.6 ± 5.4 | 86.1 | 101 ± 3.5 | 155 | 91.02 ± 0.77 | 72.3 ± 6.2 | 107 ± 5.4
